# Results taken from ChEMBL document CHEMBL4888484, “Replenishing the malaria drug discovery pipeline: Screening and hit evaluation of the MMV Hit Generation Library 1 (HGL1) against asexual blood stage Plasmodium falciparum ,using a nano luciferase reporter read-out” (2022).
# About 540 (0.36%) of roughly 150,000 compounds showed an effect of 50% or more. For the sample, strong results were picked, then their nearest neighbours and some compounds at random.
# Tested on: Plasmodium falciparum
# Test: Primary screen in NF54 nanoGlo assay, in single point, at 2uM, 72h; a lower Z score goes with more inhibition
# Assay type: functional, Erythrocyte
# Details: timepoint 72 hour
SMILES,% Inhibition [%],Z score
CCN(CC)Cc1cnc2c(C(=O)N(C)C3Cc4ccccc4C3)cnn2c1,-6,0.83
CN1CCN(c2cc(N3CCN(C(=O)Cc4ccccc4)CC3)ncn2)CC1,-10,0.91
O=C1CNC(C(=O)N2CCC[C@H]2c2ccncc2)=NN1c1ccccc1,3,-0.62
CCOCCCNCc1ccc(F)cc1,-10,1.59
CC1(C)CC(C)(C)c2ccccc2CN1,3,-0.41
COc1cccc(Cl)c1CN[C@H]1CCCc2occc21,-24,2.8
Cc1ccc(S(=O)(=O)Nc2ccc(C)n(CC(=O)NCC(C)C)c2=O)cc1,-22,3.01
Cc1cnccc1NCCNC1CCN(c2ccc3c(c2)CCC3)CC1,85,-13.14
CC(NCC1CS(=O)(=O)c2ccccc21)[C@@H]1C[C@H]1C1CC1 (some centres undefined),-3,0.41
Cc1cn2nc(C(=O)NCCc3ccc(S(N)(=O)=O)cc3)cc2c(=O)[nH]1,-18,3.38
COC(=O)c1ccc(C)c(NC(=O)c2cn(C)cn2)c1O,-2,0.17
CC1(C)C(CNC(=O)CCn2cc(C(N)=O)c(=O)[nH]c2=O)C1(C)C,19,-2.23
Cn1nccc1CNC(CO)CC(O)C(C)(C)C (centres undefined),-3,0.38
CCOC(=O)c1c(CN2CCCC2)n(C)c2cc(-c3cccnc3)c(O)c(Cn3ccnc3)c12,58,-10.36
N#C[C@@]1(c2ccccc2OCc2ccccc2)CCC(=O)N1Cc1ccccc1,-10,1.37
CCCc1nc(NC[C@H]2CC[C@H](CO)CC2)no1,-12,1.18
COc1cc(C(=O)Nc2scnc2C)cc(OC)c1OC,45,0.11
CN1CC2(CCN(Cc3ccccc3OCCc3ccccc3)CC2)CC1=O,0,-0.02
COc1cc([C@H](CC(=O)NC2CCN(Cc3ccccc3)CC2)N2Cc3ccccc3C2=O)cc(OC)c1OC,68,-9.85
Cc1nsc2ncc(C(=O)N3CCCCC3)c(N3CCC(C(=O)Nc4cc(F)ccc4F)CC3)c12,5,-0.78
Cn1cc(C(=O)N[C@H]2CCN(c3ccc(F)c(Cl)c3)C2)cn1,-3,0.57
CCN(C)C1(CNC(=O)c2ccc(-c3cc(F)ccc3O)cc2)CCCC1,55,-0.99
COc1ccccc1Oc1cn[nH]c1-c1ccc(OCc2ccccc2C)cc1O,-7,0.65
O=c1nc2n(nc1-c1ccccc1)C1(CCC1)Nc1ccccc1-2,54,-13.48
CCC1=C(c2ccc(C)cc2)S(=O)(=O)N=C1N1CCC(C(=O)NC2CCC(C)CC2)CC1 (centres undefined),-12,1.49
O=C(COC[C@H]1CCCCO1)NC(C1CC1)C1CC1,-8,1.05

SMILES,% Inhibition [%],Z score
O=C(NC1=NN2C(=NC(c3ccc(Cl)cc3)=C[C@H]2c2ccc(F)cc2)N1)c1ccc(Cl)cc1,48,-9.04
CCC[N+]1(CC#CC2(O)CCCCC2)CCOCC1,-9,1.67
Cc1cc(NC(=O)c2ccc3c(c2)C(=O)N(C[C@H]2CCCO2)C3=O)no1,-8,1.45
CNC(=O)c1[nH]nc2c1CN(CC(=O)Nc1cccc(C)c1C)CC2,-5,0.76
Cc1n[nH]c(=O)c2c1cnn2-c1ccccc1,21,-2.61
CC(C)C(=O)Nc1ccc(-c2cc(-c3ccc(NC(=O)C(C)C)cc3)nc(-c3ccncc3)n2)cc1,38,-10.15
Nc1c(S(=O)(=O)c2ccc(Cl)cc2)c2nc3ccccc3nc2n1Cc1ccc(F)cc1,-2,0.21
Cc1n[nH]nc1-c1nc(-c2ccncc2)nn1[C@H]1CCS(=O)(=O)C1,-6,0.87
O=C(Cn1nnc2ccccc21)N(Cc1cccnc1)C1(C(=O)Nc2ccc(N3CCOCC3)cc2)CCCCC1,2,-0.25
CCn1cc(CN2CC[C@H]3C(=O)NCCCCCCN(Cc4ccncc4)[C@@H]3C2)c(C)n1,2,-0.2
O=C(O)c1cc(NS(=O)(=O)c2cc(F)ccc2F)ccc1N1CCCCCC1,-4,0.67
O=C1CN(Cc2nc(-c3ccccc3)nn2C2CCCCC2)CCN1,-7,1.19
CCOC[C@@H](O)CN(Cc1c(-c2ccccc2)noc1N1CCC(C)CC1)CC1CC1,35,0.79
COc1ccc(-c2nn3c(N4CCN(CC=Cc5ccccc5)CC4)cc(C)nc3c2C)cc1OC,72,-3.65
C[C@@H](c1ccccc1)n1c(NC(=O)c2ccc(Cl)cc2)c(S(=O)(=O)c2ccccc2)c2nc3ccccc3nc21,-15,1.3
COc1ccccc1CCNC(=O)c1ccccc1N1CCC(NS(=O)(=O)c2ccc(F)cc2)CC1,11,-1.5
NC(=NCc1cccc2cccnc12)N1CCN(c2nccs2)CC1,57,-10.38
Cc1cc([C@@H]2CCCCN2CCn2cc(Cl)cn2)no1,-11,1.54
CCc1ccc(C2=C[C@@H](c3cccc(OC)c3)n3ncc(C(=O)Nc4ccc(C)cc4)c3N2)cc1,60,-5.98
Cc1nc(-c2ccco2)ccc1C(=O)N[C@@H](C)c1nnnn1C,-12,1.8
C[C@@H](CN1CCc2ccccc2C1)NC(=O)c1cnc2c(c1)CCCC2,-3,0.47
CCCN(C(=O)Nc1cc(Cl)ccc1OC)c1nc(-c2ccc(C3CCCCC3)cc2)cs1,-14,2.04
COCCCn1c(NS(=O)(=O)c2ccccc2)c(S(=O)(=O)c2ccc(C)cc2)c2nc3ccccc3nc21,43,-9.12
NC(=O)Cc1nc(CC(F)(F)F)n(C2CCCCC2)n1,0,0.02
COc1cccc(-c2cc(O)cc(CC[C@H]3CCCCN3)c2)n1,80,-13.26
COc1cccc(S(=O)(=O)N2CCC(OCCOCc3ccccc3)CC2)c1,40,-0.89
